This note sets out measurements from PubChem BioAssay AID652104 (National Center for Advancing Translational Sciences (NCATS), 2013).

Among all 410,000 compounds or so, about 7,200 (1.8%) were called active. A call without a number means that no potency is given here. Inconclusive results (about 7%) are left out. This is one part of a sample in which actives are shown more often than they occur. A number with no mark means an inactive call. The call rests on the fitted dose curve; in most records, active means well fitted activation curve with a large enough effect; inconclusive means small, poorly fitted or top-dose-only effect, or another doubt; inactive means no such curve, though single readings can be large or run the other way.
Potency means the concentration at half of the fitted maximal effect.

The test in a line: qHTS of TDP-43 Inhibitors. Further: nearly all actives have a fitted effect of over 50% in size. Conditions: TDP-43 expressing yeast growth rescue, BacTiter-Glo, 24 h; series mostly up to 46.1 µM. The essentials: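 Growth rescue of TDP-43-toxic yeast measured as ATP luminescence (BacTiter-Glo). Cells grown to mid-log in raffinose, induced in galactose at OD600=0.02, exposed to compound 24 hr at 30 deg C.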
As to `COc1cc(OC)c(NC(=O)c2nc(-c3ccncc3)no2)cc1Cl`, the Potency result is “inactive”. Same read-out and setting: the same measure for `COC(=O)[C@]1(S(=O)(=O)c2ccccc2)C[C@@H]2ON=C(c3ccc(OC)cc3)[C@@H]2C1`: 17.8 µM (active).

With `CCc1c(-c2ccc(F)cc2)ncn1Cc1cccc(-c2ccccc2)c1`, the Potency is 15.8 µM (active). Still for that read-out and setting: the result for `CO/N=C(\N)c1ccc([N+](=O)[O-])cc1` reads “inactive”. With `Cc1cccc(NC(=O)Cn2cc(S(=O)(=O)Cc3ccccc3Cl)c3ccccc32)c1`, the Potency result is “inactive”.

Turning to `CC(C)OC(=O)c1ccc(COc2ccc3ccc(=O)oc3c2)o1`, the Potency was 11.2 µM (active). The same measure, in the same setting: the result for `CCC(=O)N1CCc2cc(Br)cc(S(=O)(=O)CCC(=O)NCCc3ccc(OC)c(OC)c3)c21` reads “inactive”; that for `CCOc1ccc(C(=O)/C=C/c2cn(CC(O)CN3CCCCCC3)c3ccccc23)cc1` (stereo not given), “inactive”.

Take `CCOC(=O)c1cc(-c2ccccc2)n(CCC(=O)Nc2ccccc2CC)c1C`: the Potency entry is “inactive”. For `O=C1CC(c2cccc(Cl)c2)CC(O)=C1C=Nc1ccccc1` (stereo not given), the Potency result was “inactive”. Same read-out and setting: the result for `CC(NC(=S)Nc1ccccc1)C(c1cccs1)N1CCOCC1` (stereo not given) reads “inactive”; that for `CCCn1c(=N)n(CC(O)COc2ccccc2OC)c2ccccc21` (stereo not given), “inactive”; that for `Cc1cccc(C(CC(=O)NCC2(c3ccccc3)CCCC2)c2ccccc2)c1O` (stereo not given), “inactive”. In the case of `COc1ccc(CCNC(=O)c2ccc3c(c2)nc(C)n3-c2ccc(Br)cc2)cc1OC`, the Potency result is “inactive”. The same measure, in the same setting: the result for `O=C(CCNC(=O)c1ccc(Cl)cc1)NC1CCCc2ccccc21` (stereo not given) reads “inactive”; that for `CCCCNc1c(-c2ccc(OC)c(Sc3ccc(OC)cc3)c2)nc2ccc(Cl)cn12`, 17.8 µM (active); that for `CCc1cccc(C)c1NS(=O)(=O)c1ccc(-c2cc(C)no2)s1`, “inactive”. Same read-out and setting: the same measure for `Clc1cccc(Cc2c(-c3cccc(Cl)c3)nc3ccc(Cl)cn23)c1`: 12.6 µM (active).

As to `O=C(c1cc(-c2ccc(O)cc2)on1)N1CCCc2ccccc21`, the Potency was 12.6 µM (active). Consider `CCOc1cc(C(=O)Nc2nnc3n2CCS3)cc(OCC)c1OCC`, for which the Potency entry was “inactive”. Still for that read-out and setting: the same measure for `Cc1nc2ccccn2c(=O)c1NC(=O)c1c(F)cccc1F`: “inactive”.

For `CCOC(=O)c1ccc(NC(=O)CC2C(=O)N(c3ccccc3)C(=O)N2Cc2cccs2)cc1` (stereo not given), the Potency entry is “inactive”. On the same count and under the same terms, the result for `CCOc1ccc(Nc2c(S(=O)(=O)c3ccccc3)cnc3ccccc23)cc1` reads “inactive”; that for `Nc1ccc2c(c1)C(O)c1ccc(Cl)cc1-2` (stereo not given), 20 µM (active); that for `CC1=Nc2cc(C(=O)NCc3ccc(C)cc3)ccc2Sc2ccc(Cl)cc21`, “inactive”. On the same count and under the same terms, the result for `CCCCCn1c(=O)c(C(=O)OCC)c(Cl)c2ccccc21` reads “inactive”; that for `CC1(C(=O)NCc2ccco2)Cc2c(-c3ccc4c(c3)OCO4)ccnc2O1` (stereo not given), “inactive”; that for `CCC(C(=O)Nc1cccc(Cl)c1C)n1nc(-c2ccc(C)cc2)ccc1=O` (stereo not given), “inactive”. The same measure, in the same setting: the result for `Cc1cc2ccccc2n1CCNC(=O)COc1ccc2ccccc2c1` reads 35.5 µM (active); that for `COc1ccc(OC)c(-n2nnc3c(sc4nc(C)c(Br)c(C)c43)c2=O)c1`, “inactive”.

Take `COc1ccc(-n2c(C)csc2=S)cc1`: the Potency entry is “inactive”.

In the case of `O=C(NCCc1ccc(Cl)cc1)c1ccc2nc(CCc3ccccc3)oc2c1`, the Potency entry was “inactive”.

Take `Cc1c(Cl)cccc1NC(=S)N(Cc1ccccc1)Cc1cccnc1`: the Potency entry is “inactive”. Regarding `CCOc1ccc(CCNC(=O)Cn2nc(CC)n3c(cc4sc(CC)cc43)c2=O)cc1OCC`, the Potency entry was “inactive”.

Take `O=C(CCCn1c(=O)c2cccn2c2cccnc21)NCc1ccc(F)cc1`: the Potency result is “inactive”.

Take `O=C(Nc1ccc2nc(SCCOc3ccccc3)sc2c1)c1ccco1`: the Potency entry is “inactive”. As for `COc1cc(CNCCSc2nnnn2C)ccc1OCc1c(F)cccc1Cl`, the Potency entry was “inactive”. Still for that read-out and setting: the same measure for `C=CCNc1nc(Nc2ccc(Cl)cc2)nc(OC)n1`: 35.5 µM (active); for `Cc1cccc(NC(=O)C2CCN(S(=O)(=O)c3c(C)noc3/C=C/c3ccco3)CC2)c1`: “inactive”; for `O=c1cc(-c2ccccc2)n2c(SCc3ccccc3)nnc2[nH]1`: “inactive”. In the case of `CCOC(=O)C1CCCN(C(=O)c2ccc3c(c2)sc2nc(-c4ccc(CC)cc4)cn23)C1` (stereo not given), the Potency result is “inactive”.

For the molecule `Cc1cc(OC(=O)c2ccccc2)c([N+](=O)[O-])c(=O)[nH]1`, the Potency entry is “inactive”. In the case of `Cc1cccc(N2CCN(C3=C(c4ccccc4)C(=O)c4ccccc43)CC2)c1C`, the Potency result was “inactive”. For `FC(F)Oc1ccccc1NC(=S)Nc1cccc(Cl)c1Cl`, the Potency was 17.8 µM (active). On to `COc1ccc(C(=O)NCC(c2ccc(N(C)C)cc2)N2CCc3ccccc32)c(OC)c1` (stereo not given), for which the Potency result is “inactive”. Still for that read-out and setting: the same measure for `CCOc1ccc(N(CC)C(=O)c2cc3c(=O)oc4ccccc4c3s2)cc1`: “inactive”; for `CSc1nnc(NC(=O)c2nc(S(=O)(=O)Cc3ccc(C)cc3)ncc2Cl)s1`: 11.2 µM (active); for `Cc1c(C(=O)N2CCCC2)oc2c1-c1nn(CC(=O)NCc3ccc(OC(C)C)cc3)cc1CC2`: 20 µM (active).

With `COc1ccc(N2CCN(Cc3nc4c(c(=O)[nH]c(=O)n4C)n3Cc3ccc(Cl)cc3)CC2)cc1`, the Potency result is “inactive”. As for `CCc1cc2c(NC3CCCC3)ncnc2s1`, the Potency was 12.6 µM (active). Same read-out and setting: the same measure for `COC(=O)CN1C(=O)CSc2ccc(S(=O)(=O)Nc3cc(C)ccc3C)cc21`: “inactive”. In the case of `CSC(=S)N/N=C/c1c[nH]c2ccccc12`, the Potency was 12.6 µM (active). On to `Cc1cc2ncn(CCCCOc3ccccc3)c2cc1C`, for which the Potency result is “inactive”.

In the case of `CCc1noc(C)c1C(=O)Nc1nc(-c2ccccc2)cs1`, the Potency was 11.2 µM (active). On to `O=C(NC1Cc2ccccc2C1)c1cc(COc2cccc(C(F)(F)F)c2)on1`, for which the Potency result was “inactive”. For the molecule `Cc1ccc(-c2cn3c(n2)sc2cc(C(=O)NCc4cccs4)ccc23)c(C)c1`, the growth rescue (activation) was -0.34% [at 9.22 µM]. On to `C/C(=N/OC(=O)c1c(-c2c(F)cccc2Cl)noc1C)c1cnccn1`, for which the Potency entry is “inactive”. For the molecule `COC(=O)CN1C(C)=Nc2ccc(Br)cc2C1c1ccccc1` (stereo not given), the Potency result is “inactive”. Still for that read-out and setting: the same measure for `CCOc1ccc(NC(=O)CCC(=O)N2CC(C)Oc3ccc(C)cc32)cc1` (stereo not given): “inactive”.

For `COc1ccc(-c2cn3nc(N4CCCC(C(=O)NCCCOC(C)C)C4)sc3n2)cc1` (stereo not given), the Potency entry was “inactive”. As for `COc1ccc(-c2nc3cc(C)ccn3c2NC2CCCCC2)cc1SC1CCCCC1`, the Potency result is “inactive”.

For `Cc1cc(=O)c2cc(C(=O)Nc3cccc(C)c3C)ccc2[nH]1`, the growth rescue (activation) is 0% [at 9.22 µM]. For the molecule `COc1cc(C(=O)N2CCC(c3ccncc3)CC2)cc(OC)c1OC`, the growth rescue (activation) was -21.7% [at 9.22 µM]. On to `COc1ccc(-c2ccc(C(=O)NCCN3CCOCC3)c3occc23)c(C)c1`, for which the Potency entry was “inactive”. For the molecule `O=C1C=C(c2cccc(Br)c2)C[C@@H](c2ccc(F)cc2)C1`, the Potency is 20 µM (active). Consider `Cc1ccccc1Nc1nc(N)nc(COC(=O)CCC(=O)c2ccc(F)cc2)n1`, for which the Potency result was “inactive”. The same measure, in the same setting: the same measure for `COc1cccc(CN2CCc3nc(SCC(=O)Nc4ccccc4)[nH]c(=O)c3C2)c1`: “inactive”. On the same count and under the same terms, the same measure for `CCOC(=O)c1ccc(NC(=O)Cn2c(=O)n(-c3ccc(C)cc3)c(=O)c3c2cnn3C)cc1`: “inactive”; for `COc1cc(C(=O)N2CCN(C(=O)COc3cccc(C)c3)CC2)cc(OC)c1OC`: “inactive”; for `Cc1nnc(SCC(=O)Nc2cccc(N)c2)n1-c1ccccc1`: “inactive”. Same read-out and setting: the same measure for `CC(C)c1ccc(NC(=O)Cn2nnc(C(=O)NCCc3ccccc3)c2N)cc1`: “inactive”; for `Cc1cc(C)cc(OCC(=O)Nc2c(C(=O)c3ccccc3)oc3ccccc23)c1`: “inactive”. For `O=C(Nc1ccc(S(=O)(=O)N2CCC(c3nc4ccccc4s3)CC2)cc1)c1ccccc1F`, the Potency result was “inactive”. On the same count and under the same terms, the same measure for `Cc1ccc(NC(=O)c2cn3c4c(ccc(Cl)c4c2=O)OC(C)C3)cc1C` (stereo not given): “inactive”; for `Cc1ccc2nc(NC(=O)c3nc(SCc4ccccc4F)ncc3Cl)sc2c1`: “inactive”. Turning to `CC(C)(C)c1ccc(C(=O)NCC(c2ccc(Cl)cc2)N2CCOCC2)cc1` (stereo not given), the Potency result was “inactive”. On the same count and under the same terms, the result for `COc1cccc(CNCc2c(C(=O)O)n(Cc3ccc(C)cc3)c3cc(C)ccc23)c1OC` reads “inactive”; that for `Cn1c(=O)sc2cc(NS(=O)(=O)c3ccc(C(C)(C)C)cc3)ccc21`, “inactive”; that for `CCc1cc2c(N3CCN(c4nnc(CC)s4)CC3)ncnc2s1`, 17.8 µM (active). With `CCc1cccc(NC(=O)Cn2nc(CC)n3c(cc4cc(C)ccc43)c2=O)c1`, the Potency entry was “inactive”.

As for `Cn1nc(-c2ccc(Cl)cc2)c2cc(C(=O)NCc3ccco3)sc21`, the Potency entry was “inactive”. With `COC(C[C@H](O)CC(=O)[C@@H](C)OCc1ccccc1)OC`, the Potency entry is “inactive”. On the same count and under the same terms, the same measure for `O=C(c1ccc(C(F)(F)F)cc1)N1CCC(c2nc(-c3ccc(S(=O)(=O)N4CCCC4)cc3)no2)CC1`: “inactive”.

As for `COc1ccc(Cl)cc1NC(=O)c1oc(C)nc1C`, the Potency result is “inactive”. Regarding `COc1ccc(NC(C)=O)cc1NC(=O)CN1CCN(c2ccc(F)cc2)CC1`, the Potency result was “inactive”.

For `CCOc1ccccc1NC(=O)C1CCCN(S(=O)(=O)c2cn(C)cn2)C1` (stereo not given), the Potency result was “inactive”.

Regarding `Cc1ccc(C)n1-c1nnc(N2CCC(C(=O)NCc3ccccc3Cl)CC2)s1`, the Potency result was “inactive”. On the same count and under the same terms, the result for `CCN(c1ncnc2c1cnn2-c1ccc(C)cc1)C1CCCCC1` reads “inactive”. Same read-out and setting: the result for `CC(C)NC(=O)c1nn(-c2ccccc2F)nc1CO` reads “inactive”. Still for that read-out and setting: the result for `COc1cc(NC(=O)CSc2nc3nc(C)c(Cc4ccc(C)cc4)c(C)n3n2)cc(OC)c1OC` reads “inactive”; that for `CC1CN(C(=O)N2CCC(C(=O)NCc3cccs3)CC2)c2ccccc2O1` (stereo not given), “inactive”; that for `Cc1ccc(Cl)cc1NC(=O)CCS(=O)(=O)c1ccc(Br)s1`, “inactive”. On to `CCN(CC)S(=O)(=O)c1ccc2c(c1)c(=O)c(C(=O)N1CCN(c3cccc(Cl)c3)CC1)cn2C`, for which the Potency entry is “inactive”. For `Cc1ccc2ncc(C(=O)Nc3ccc(OC(F)(F)F)cc3)c(=O)n2c1`, the Potency result is “inactive”. Regarding `O=C(O)CCC(=O)NCc1ccc(C(=O)O)cc1`, the Potency result was “inactive”.
